CD11b adhes enh: enhancers of CD11b/CD18 adhesion to fibrinogen, primary screen, K562 cells, luminescence. Integrin beta-2 (Homo sapiens) + Integrin alpha-M (Homo sapiens), P05107+P11215. ATPlite luminescence. activation, % at 10 µM. actives 0.07% (n = 93,000);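 active = 10 µM primary screen giving 50% or more activity, confirmed by 40% or more on retest at that dose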
ERb SRC1 inh: inhibitors of ERβ-SRC1 coactivator interaction, primary screen, biochemical, TR-FRET, ERβ LBD, SRC-1 peptide. TR-FRET ER-beta LBD / SRC1-Cy5 peptide binding; receptor agonist-loaded with 1 µM estradiol. actives 1.3% (n = 86,000). Estrogen receptor beta (Homo sapiens), Q92731. inhibition, % at 25.6 µM;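 active = compounds whose percent inhibition of the receptor-coactivator binding signal exceeds about 50% in the single-dose screen, limit read from the data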
Target sequence (Q92731 whole entry, looked up, the tested form may be a part): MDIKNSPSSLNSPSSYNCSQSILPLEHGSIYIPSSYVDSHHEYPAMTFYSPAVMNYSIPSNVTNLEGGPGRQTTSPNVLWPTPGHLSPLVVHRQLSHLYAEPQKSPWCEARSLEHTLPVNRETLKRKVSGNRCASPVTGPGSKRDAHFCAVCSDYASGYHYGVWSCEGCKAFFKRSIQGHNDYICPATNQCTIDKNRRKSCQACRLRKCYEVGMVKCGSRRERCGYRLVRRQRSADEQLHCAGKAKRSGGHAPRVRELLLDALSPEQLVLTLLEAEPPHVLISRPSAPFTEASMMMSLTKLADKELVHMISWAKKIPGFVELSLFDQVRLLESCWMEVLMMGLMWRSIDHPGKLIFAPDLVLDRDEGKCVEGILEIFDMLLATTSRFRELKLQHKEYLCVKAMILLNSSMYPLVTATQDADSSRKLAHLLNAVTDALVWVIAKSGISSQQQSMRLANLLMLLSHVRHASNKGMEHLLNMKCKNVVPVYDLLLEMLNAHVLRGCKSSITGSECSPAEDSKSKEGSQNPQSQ
Mac1 fbg inh: inhibitors of CD11b/CD18 adhesion to fibrinogen, primary screen, K562 cells, luminescence | actives 0.54% (n = 93,000) | inhibition, % at 10 µM | ATPlite luminescence; Mn2+ added to activate the integrin | Integrin beta-2 (Homo sapiens) + Integrin alpha-M (Homo sapiens), P05107+P11215;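 active = primary inhibition of 50% or more at 10 µM, then 40% or more on retest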
ERa coact inh: ERα–SRC-1 coactivator interaction inhibitors, primary screen, biochemical, TR-FRET, ERα LBD, estradiol-bound; actives 1.7% (n = 86,000); inhibition, % at 25.6 µM; TR-FRET ER-alpha LBD / SRC-1 peptide; Estrogen receptor (Homo sapiens), P03372; in the data active = inhibition above about 50%
ERa SRC1 pot: enhancers of ERα–SRC-1 coactivator binding, primary screen, biochemical, TR-FRET, ERα LBD, low estradiol. Estrogen receptor (Homo sapiens), P03372. TR-FRET ERalpha-LBD/SRC-Cy5 coactivator binding, 2 h; 100 = basal binding, no effect. coactivator binding (% of control), % at 25.6 µM. actives 1.3% (n = 86,000). AID 639, 2007; in the data active = activity above about 200%;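 also: binding measured in presence of low estradiol as agonist stimulus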
Hits are given with their value; [ ] = another dose, or the depositor's remark. Rows were chosen to be rich in hits. Some 3.1% of all compounds tested hit in one or more screens of this group.

What do the screens show for `CCn1c(Cc2ccc(OC)cc2)nnc1SCC(=O)N1CCN(c2ccccc2)CC1`?
CD11b adhes enh: inactive; ERb SRC1 inh: inactive; Mac1 fbg inh: inactive; ERa coact inh: inactive; ERa SRC1 pot: 590.8[fluorescence artefact?]

How did CN(CC(=O)Nc1sccc1C#N)C1CCCCC1 do in these assays?
ERb SRC1 inh: 60.1[fluorescence artefact?]; ERa coact inh: 79.2[fluorescence artefact?]; ERa SRC1 pot: inactive

Results for COc1ccc2nc(SCC(=O)N3CCCCCC3)c(C#N)cc2c1 ?
CD11b adhes enh: inactive; ERb SRC1 inh: inactive; Mac1 fbg inh: inactive; ERa coact inh: inactive; ERa SRC1 pot: inactive

What do the screens show for `Cc1cccc(NC(=S)NNC(=O)CC(C)O)c1C` (centres undefined)?
CD11b adhes enh: inactive; Mac1 fbg inh: inactive

Results for N#Cc1ccsc1NC(=O)COc1ccc(-c2nnco2)cc1 ?
CD11b adhes enh: inactive; ERb SRC1 inh: inactive; Mac1 fbg inh: inactive; ERa coact inh: 80[fluorescence artefact?]; ERa SRC1 pot: inactive

How did Cc1ccc(N=Cc2ccc(N(C)C)cc2)cc1 do in these assays?
CD11b adhes enh: inactive; ERb SRC1 inh: inactive; Mac1 fbg inh: inactive; ERa coact inh: inactive; ERa SRC1 pot: inactive

How did Cc1cc(S(=O)(=O)N(Cc2ccc(F)cc2)CC2CCCO2)ccc1-n1cnnn1 (centres undefined) do in these assays?
CD11b adhes enh: inactive; ERb SRC1 inh: 63; Mac1 fbg inh: inactive; ERa coact inh: inactive; ERa SRC1 pot: inactive

How did COc1ccc(NC(=O)Cn2nnc(-c3ccccc3NC(=O)c3ccco3)n2)cc1 do in these assays?
CD11b adhes enh: inactive; ERb SRC1 inh: 51.9[fluorescence artefact?]; Mac1 fbg inh: inactive; ERa coact inh: inactive; ERa SRC1 pot: inactive

Results for CCOc1ccc(OCC)c(NC(=O)CSc2nnnn2CC)c1 ?
ERb SRC1 inh: inactive; ERa coact inh: inactive; ERa SRC1 pot: inactive

How did COc1ccc(NC(=O)c2sc3cc(C(F)(F)F)cnc3c2-c2cccs2)cc1 do in these assays?
CD11b adhes enh: inactive; ERb SRC1 inh: inactive; Mac1 fbg inh: inactive; ERa coact inh: inactive; ERa SRC1 pot: 233[fluorescence artefact?]

What do the screens show for `CCc1ccc(CCC(=O)Nc2ccc(OC)cc2)o1`?
ERb SRC1 inh: inactive; ERa coact inh: inactive; ERa SRC1 pot: inactive

What do the screens show for `CCc1ccc(OCC(=O)Nc2ccc(-c3nc4ccccc4o3)c(O)c2)cc1`?
ERb SRC1 inh: 70[fluorescence artefact?]; ERa coact inh: 80[fluorescence artefact?]; ERa SRC1 pot: inactive

How did Cc1ccc2oc(=O)c3cc(C(=O)NCc4ccco4)sc3c2c1 do in these assays?
CD11b adhes enh: inactive; ERb SRC1 inh: 53.9[fluorescence artefact?]; Mac1 fbg inh: inactive; ERa coact inh: 67.5[fluorescence artefact?]; ERa SRC1 pot: inactive

Results for CC1N(C)c2cccc3cccc(c23)N1C ?
ERb SRC1 inh: 83[fluorescence artefact?]; ERa coact inh: 51[fluorescence artefact?]; ERa SRC1 pot: inactive

How did COc1ccc(N2CCN(C(=O)COc3ccccc3)CC2)cc1 do in these assays?
CD11b adhes enh: inactive; ERb SRC1 inh: inactive; Mac1 fbg inh: inactive; ERa coact inh: inactive; ERa SRC1 pot: inactive

What do the screens show for `O=C(COC(=O)c1cccc(S(=O)(=O)N2CCc3ccccc3C2)c1)NCc1ccco1`?
CD11b adhes enh: inactive; ERb SRC1 inh: 53; Mac1 fbg inh: inactive; ERa coact inh: 65; ERa SRC1 pot: inactive

What do the screens show for `COc1ccccc1NC(=O)C1=C(C)NC2=C(C(=O)CCC2)C1c1ccc2c(c1)OCO2` (centres undefined)?
CD11b adhes enh: inactive; Mac1 fbg inh: inactive

How did COc1ccc(S(=O)(=O)N(CCc2ccccc2)CC(=O)O)cc1C do in these assays?
CD11b adhes enh: inactive; ERb SRC1 inh: inactive; Mac1 fbg inh: inactive; ERa coact inh: inactive; ERa SRC1 pot: inactive

How did CC(C)CC(=O)Nc1ccc(OCC(=O)O)cc1 do in these assays?
CD11b adhes enh: inactive; ERb SRC1 inh: inactive; Mac1 fbg inh: inactive; ERa coact inh: inactive; ERa SRC1 pot: inactive

Results for COc1cccc(/C=N/NC(=O)CCCC(=O)Nc2ccc(Br)cc2)c1 ?
CD11b adhes enh: inactive; Mac1 fbg inh: inactive

Results for Cn1c(C(=O)NCCCN2CCCCCC2)cc2c(=O)n(C)c3ccccc3c21 ?
CD11b adhes enh: inactive; ERb SRC1 inh: inactive; Mac1 fbg inh: inactive; ERa coact inh: 53[fluorescence artefact?]; ERa SRC1 pot: inactive

What do the screens show for `Cc1ccc(-n2c(C)nc3oc4ccccc4c(=O)c3c2=O)cc1`?
CD11b adhes enh: inactive; ERb SRC1 inh: 94[fluorescence artefact?]; Mac1 fbg inh: inactive; ERa coact inh: 91[fluorescence artefact?]; ERa SRC1 pot: inactive

Results for Cc1cnn(-c2ccc3nnc(-c4ccc(Cl)cc4)n3n2)c1 ?
CD11b adhes enh: inactive; ERb SRC1 inh: inactive; Mac1 fbg inh: inactive; ERa coact inh: inactive; ERa SRC1 pot: 329[fluorescence artefact?]

Results for O=C(Nc1cnc2ccccn2c1=O)c1ccc(F)cc1 ?
CD11b adhes enh: inactive; ERb SRC1 inh: 65; Mac1 fbg inh: inactive; ERa coact inh: inactive; ERa SRC1 pot: inactive

How did CCOc1ccccc1NC(=O)COC(=O)Cc1ccc(-c2ccccc2)cc1 do in these assays?
CD11b adhes enh: inactive; Mac1 fbg inh: inactive

What do the screens show for `O=C1CC(C(=O)N2CCOCC2)C2(CCCCC2)O1` (centres undefined)?
CD11b adhes enh: inactive; ERb SRC1 inh: inactive; Mac1 fbg inh: inactive; ERa coact inh: inactive; ERa SRC1 pot: inactive

Results for CCN(CC)C(=O)c1cnn(-c2ccccc2)c1NC(=O)c1cccs1 ?
ERb SRC1 inh: inactive; ERa coact inh: inactive; ERa SRC1 pot: inactive

Results for O=C(Nc1ccc(F)cc1)c1sc2cc(C(F)(F)F)cnc2c1-c1cccs1 ?
CD11b adhes enh: inactive; ERb SRC1 inh: inactive; Mac1 fbg inh: inactive; ERa coact inh: inactive; ERa SRC1 pot: inactive

How did O=C1c2ccccc2C(=O)C1c1ccnc2ccccc12 do in these assays?
ERb SRC1 inh: inactive; ERa coact inh: inactive; ERa SRC1 pot: 242

Results for O=C1c2ccccc2C(=O)C1c1nccc2ccccc12 ?
CD11b adhes enh: inactive; Mac1 fbg inh: inactive

What do the screens show for `O=C(CSc1ncn[nH]1)NCCC(c1ccccc1)c1ccccc1`?
CD11b adhes enh: inactive; ERb SRC1 inh: inactive; Mac1 fbg inh: inactive; ERa coact inh: inactive; ERa SRC1 pot: inactive

What do the screens show for `COc1ccc(C(=O)OC(C)C(=O)Nc2cc(C(F)(F)F)ccc2Cl)c(OC)c1OC` (centres undefined)?
CD11b adhes enh: inactive; Mac1 fbg inh: inactive

Results for Cn1nc(SCC(=O)O)sc1=S ?
CD11b adhes enh: inactive; ERb SRC1 inh: inactive; Mac1 fbg inh: inactive; ERa coact inh: 70[fluorescence artefact?]; ERa SRC1 pot: inactive

How did O=C(Nc1ccccc1)Nc1ccc2snnc2c1 do in these assays?
ERb SRC1 inh: inactive; ERa coact inh: inactive; ERa SRC1 pot: inactive

High-throughput results deposited in PubChem BioAssay by several laboratories.
